Rows were chosen to be rich in hits. Some 2.4% of all compounds tested hit in one or more screens of this group.
CHRM1 agonist: human M1 muscarinic receptor agonists, primary screen, Fluo-8 calcium fluorescence, CHO-K1 cells, HTS | Muscarinic acetylcholine receptor M1 (Homo sapiens), P11229 | CHO-K1 hM1, agonist mode; 0% DMSO, 100% acetylcholine EC100 | activation, % at 3 µM | hit rate 0.33% among 360,000;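 active = activation above the run's mean compound activation plus 3 SD, cut at about 16% in these data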;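 note: peak over basal fluorescence ratio within a 140 s kinetic read after compound addition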
Target sequence (P11229 whole entry, looked up): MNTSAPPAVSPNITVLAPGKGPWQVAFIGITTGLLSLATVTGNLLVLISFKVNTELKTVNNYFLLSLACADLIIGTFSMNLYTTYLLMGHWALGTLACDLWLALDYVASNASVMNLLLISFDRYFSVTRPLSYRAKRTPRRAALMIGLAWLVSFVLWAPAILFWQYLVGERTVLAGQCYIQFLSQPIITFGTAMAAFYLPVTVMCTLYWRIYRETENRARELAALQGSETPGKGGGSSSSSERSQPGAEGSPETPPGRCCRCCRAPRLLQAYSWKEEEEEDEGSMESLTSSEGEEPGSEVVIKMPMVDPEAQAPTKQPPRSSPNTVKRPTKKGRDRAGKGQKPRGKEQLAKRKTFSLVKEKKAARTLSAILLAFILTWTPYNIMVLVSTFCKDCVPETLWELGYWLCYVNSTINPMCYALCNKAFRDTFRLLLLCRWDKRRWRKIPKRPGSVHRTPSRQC
CHO-K1 Ca antag: counter-screen for M1 antagonists: effect in parental CHO-K1 cells; hit rate 0.6% among 360,000; AID 602250; inhibition, % at 3 µM; ATP-induced calcium, Fluo-8 fluorescence;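 active = inhibition above a per-plate cutoff, the plate's mean sample inhibition plus 3 SD, cut at about 24% in these data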
M1 PAM parental: nonselective calcium activators in parental CHO-K1 cells, primary screen, counter-screen for M1 PAM project, cell-based, Fluo-8 calcium fluorescence, full deck, 1536-well | activation, % at 3 µM | ATP EC20; 0% at ATP EC20, 100% at ATP max | hit rate 0.02% among 360,000;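 active = activation above the run cutoff, the mean activation of all test compounds plus 3 SD, cut at about 40% in these data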;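 note: peak over basal fluorescence ratio in a 140 s read after ATP addition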
M1 antag: human M1 muscarinic receptor antagonists, primary screen, CHO-K1 cells, Fluo-8 calcium fluorescence, 1536-well | Muscarinic acetylcholine receptor M1 (Homo sapiens), P11229 | CHO-K1 hM1, ACh EC80 antagonist | inhibition, % at 3 µM | hit rate 1.3% among 360,000 | AID 588852, 2011;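 active = percent inhibition above its own plate's cutoff, namely the mean of that plate's compound wells plus 3 SD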;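 note: peak over basal fluorescence ratio during 140 s after agonist addition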
CHO-K1 Ca ag: counter-screen for M1 agonists: effect in parental CHO-K1 cells | activation, % at 3 µM | hit rate 0.48% among 360,000 | Fluo-8 calcium fluorescence; scaled to maximal ATP response, vehicle zero; in the data active = activation above about 15%;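 note: untransfected CHO-K1 host cells lacking M1 receptor as counterscreen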
CHRM1 PAM: human M1 muscarinic receptor positive allosteric modulators, primary screen, CHO-K1 cells, Fluo-8 calcium fluorescence, 1536-well; Muscarinic acetylcholine receptor M1 (Homo sapiens), P11229; CHO-K1 hM1, ACh EC20; 0% = ACh EC20, 100% = maximal ACh; activation, % at 3 µM; hit rate 0.088% among 360,000; in the data active = activation above about 19%, passing the limit was not always enough
Large screens that a line does not name were inactive; ! = not active in a repeat.

COc1ccccc1CC(=O)N1CCN(CCc2ccccc2)CC1	CHO-K1 Ca antag 25
CC(C)C1CN1CC(O)Cn1ccnc1[N+](=O)[O-] (stereo not given)	none
COc1cccc(C(=O)C2CCCN(Cc3ccc4nsnc4c3)C2)c1 (stereo not given)	M1 antag 34
CC(C)N(Cc1ccco1)/N=C/c1c(O)n(Cc2ccccc2)c(=O)[nH]c1=O	none
O=c1[nH]c(=O)n(C2CCCCC2)c(O)c1/C=C/C=Nc1ccccc1	CHRM1 agonist 18, CHO-K1 Ca ag 18
O=[N+]([O-])/C=C1/NCCN1Cc1ccc(Cl)nc1	CHO-K1 Ca antag 26
CCOC(=O)c1c(C=O)c2ccccc2n1Cc1ccccc1F	none
O=C(C1CCN(c2nc3ccc(Br)cc3s2)CC1)N1CCC2(CC1)OCCO2	M1 antag 59
CCCn1cc(CN2CCCC(C(=O)c3cccc(OC)c3)C2)c(C)n1 (stereo not given)	none
Clc1cccc(N2Cc3ccccc3-n3nncc3C2)c1	none
CCOC(=O)c1[nH]c2ccc(OC)cc2c1C(SCC(=O)O)c1ccc(C(F)(F)F)cc1 (stereo not given)	none
O=C(c1ccc2c(c1)OCO2)C1CCCN(Cc2c(F)cccc2Cl)C1 (stereo not given)	M1 antag 92
CS(=O)(=O)c1ccc(C2=C(CNC(=O)c3nccs3)[C@H]3CC[C@@H](C2)N3CCOc2ccccc2)cc1	M1 antag 56
CCOC(=O)[C@]12Cc3cc(C)ccc3[C@H]1N(C1CCCCC1)C(=O)c1cc(OC)ccc12	CHO-K1 Ca antag 25 (no result: CHRM1 agonist, M1 antag, CHRM1 PAM)
CCCn1ncc(CN2CCCC(C(=O)c3cccc(OC)c3)C2)c1C (stereo not given)	M1 antag 94
COc1cccc(C(=O)C2CCCN(Cc3ccc(F)cc3)C2)c1 (stereo not given)	none
COc1c(C)cc(C(=O)C2CCCN(Cc3cccc(C)n3)C2)cc1C (stereo not given)	M1 antag 33
CCC1(Oc2ccccc2)C(=O)NC(=O)NC1=O	none
Cc1nn(Cc2ccc(Cl)cc2Cl)c(Cl)c1C(=O)NC1CCCc2ccccc21 (stereo not given)	none
Cc1cccc(CN2CCCC(C(=O)c3cccc(OC(C)C)c3)C2)n1 (stereo not given)	none
CCc1c(-c2ccccc2)nc2ccccc2c1C(=O)N1CCC2(CC1)OCCO2	none
Cn1c(O)c(C=NCCN2CCOCC2)c(=O)n(C)c1=S	none
O=C(Nc1cccc(Cl)c1)N1C[C@H]2C[C@@H](C1)c1cccc(=O)n1C2	none
Cc1nn(Cc2ccccc2)c(C)c1C(=O)OCC(=O)Nc1cccc(S(N)(=O)=O)c1	none
COc1ccc(-n2c(O)c(/C(C)=N/N3CCCCCC3)c(=O)[nH]c2=O)cc1	CHRM1 PAM 34
COC(=O)C1=C(c2ccc(Cl)c(C(F)(F)F)c2)C[C@@H]2CC[C@H]1N2C(=O)N1CCC(C)CC1	none
O=C(c1cccs1)C1CN2CCC1CC2 (stereo not given)	M1 antag 38
Cc1ccc2nc(N3CCC(C(=O)N4CCC5(CC4)OCCO5)CC3)sc2c1	none
COc1cc(CN2CC=C(c3ccc(F)cc3)CC2)cc(OC)c1	M1 antag 31
N#CC(CCN1CCOCC1)(c1ccccc1)c1ccccc1	M1 antag 41
O=C1NC(=O)N(c2ccccc2)C(=O)/C1=C/c1ccc(Sc2ccccc2)o1	none
Cc1cccc(CN2CCCC(C(=O)c3ccc4c(c3)OCO4)C2)n1 (stereo not given)	M1 antag 33
COc1ccc2cc(C(=O)C3CCCN(C4CCOCC4)C3)ccc2c1 (stereo not given)	none
CCOC(=O)c1nc2ccccc2c(=O)n1-c1cccc(C)c1	none
O=C(O)C1CN2CCC1CC2 (stereo not given)	CHRM1 agonist 25
CCN(CC)c1ccc(/C=C/[N+](=O)[O-])cc1	CHRM1 agonist 70, CHO-K1 Ca antag 31, M1 antag 53, CHO-K1 Ca ag 60
Cc1ccc(OCC(=O)N2CCN(Cc3ccc4c(c3)OCO4)CC2)cc1	CHO-K1 Ca antag 30
Cc1[nH]c2ccc(OC(F)(F)F)cc2c1CCNCc1ccc(Cl)cc1	none
CCOC(=O)/C(CCCN(CC)CC)=N\O	M1 antag 78
c1ccc(C2CN3CCC2CC3)cc1 (stereo not given)	M1 antag 41
O=C1C2CC(CN3CCCCC23)C2CCCCN12 (stereo not given)	none
ClC1C(Cl)C(Cl)C(Cl)C(Cl)C1Cl (stereo not given)	CHRM1 agonist 47!
O=C(c1ccc2c(c1)OCO2)C1CCCN(CC2CCCCC2)C1 (stereo not given)	M1 antag 42
CCCCCCn1c(O)c(C=Nc2c(C)n(C)n(-c3ccccc3)c2=O)c(=O)[nH]c1=O	M1 antag 47
CCn1ccnc1CN1CCCC(C(=O)c2ccc(SC)cc2)C1 (stereo not given)	M1 antag 77
CC(C)c1ccc(NC(=O)CSc2nnc(OC(=O)N(C)C)n2C2CC2)cc1	none
CCC(C)N1CCN(C(=O)Cc2ccccc2)CC1 (stereo not given)	CHO-K1 Ca antag 25, M1 antag 41
CCn1cc(CN2CCCC(C(=O)c3cccc(OC)c3)C2)c(C)n1 (stereo not given)	M1 antag 50
CC1=C(C)CN2CC(C#N)=C(N)C2C1 (stereo not given)	none
CC/C(=N\Nc1ccccc1)c1c(O)n(C)c(=O)n(C)c1=O	none
OCC[N+]12CCC(CC1)C(C(O)(c1ccccc1)c1ccccc1)C2 (stereo not given)	none
O=C(COc1ccc(Cl)cc1)NC1CN2CCC1CC2 (stereo not given)	M1 antag 45
CC(=O)c1cn(Cc2ccccc2C#N)c2ccccc12	CHO-K1 Ca antag 28, CHO-K1 Ca ag 17
COc1cccc(C2CCN(C)C2)c1 (stereo not given)	CHRM1 agonist 29
CC1=C(C)CC2(C(=O)NC(=O)NC2=O)C(C)C1 (stereo not given)	none
CCC(=Nc1ccccc1N)c1c(O)[nH]c(=O)[nH]c1=O	none
CC(=O)O[C@@H]1[C@H]2CC[C@@H]3[C@]1(C[C@@H](OC(C)=O)[C@@]1(O)C([C@@H]4O[C@@H]4C1(C)C)[C@]3(C)O)C[C@@]2(C)O (stereo not given in full)	none
O=c1c2ccccc2nc(Cc2cccc([N+](=O)[O-])c2)n1-c1ccc(O)cc1	none
O=C(c1cccs1)N1CCC(C(=O)O)(c2ccccc2)CC1	none

Assay outcomes from PubChem BioAssay.
